Test results taken from PubChem BioAssay AID1117283 (Broad Institute, 2014).
Measured potencies and affinities stand elsewhere. Unmarked numbers belong to inactive results.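 The calls were made as follows: active = fluorescent signal decreased by at least 40%; inconclusive = no clear call, values can overlap the other calls; inactive = the rest, including activity opposite to the expected direction.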

experiment: fibronectin fibrillogenesis inhibitors in fibroblasts, dose response, AH1F cells, Alexa488-fibronectin fluorescence, cherry-pick, set 2 (AID 1117283); conditions: Alexa488-fibronectin deposition fluorescence, overnight; series mostly up to 35 µM; activity change, negative = inhibition: at the top concentration;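 also: AH1F fibroblasts given Alexa488-labelled fibronectin at 24 nM final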

Row | Compound | activity change, negative = inhibition
1 | CCOC(=O)C1=C(C)Nc2nc3ccccc3n2C1c1ccncc1 (configuration not stated) | -4.18%
2 | C[C@H](O)C#Cc1ccc2c(c1)O[C@H](CN(C)C)[C@@H](C)CN([C@H](C)CO)S2(=O)=O | -7.32%
3 | C[C@H](O)C#Cc1ccc2c(c1)O[C@H](CN(C)C)[C@H](C)CN([C@@H](C)CO)S2(=O)=O | -8.27%
4 | O=C(C[C@@H]1C[C@@H]2c3cc(NC(=O)c4ccc5c(c4)OCO5)ccc3O[C@@H]2[C@@H](CO)O1)NCc1ccc(Oc2ccccc2)cc1 | 3.19%
5 | COC(=O)C[C@H]1CC[C@@H]2[C@@H](COc3ccc(NC(=O)Cc4cccs4)cc3C(=O)N2C)O1 | 4.16%
6 | COc1ccc(CCNC(=O)C2CCN(Cc3nc(-c4ccccc4F)oc3C)CC2)cc1OC | 7.77%
7 | O=C(CC1Nc2ccccc2NC1=O)Nc1ccc2c(c1)OCO2 (configuration not stated) | -12%
8 | O=c1c2cc(N3CCOCC3)ccc2[nH]c(=S)n1Cc1ccc(Cl)cc1 | -10.1%
9 | O=S(=O)(c1ccccc1F)N1CC[C@@H]2[C@H]1c1cc(-c3cccc(F)c3)ccc1N[C@@H]2CO | 2.9%
10 | CO[C@@H]1CN(C)C(=O)c2cc(NC(=O)Nc3cc(Cl)cc(Cl)c3)ccc2OC[C@H](C)NC[C@H]1C | 25.1%
11 | COCC(=O)Nc1ccc2c(c1)C(=O)N(C)[C@@H]1CC[C@H](CC(=O)NCc3ccccc3Cl)O[C@H]1CO2 | -3.95%
12 | Cc1ccc(C(O)c2ncc(-c3cccc4ccccc34)[nH]2)cc1F (configuration not stated) | -7.33%
13 | O=C(CSc1nc2ncc(Cl)cc2[nH]1)c1c[nH]c2ccccc12 | 14.2%
14 | N#Cc1ccc(-c2ccc3c(c2)[C@@H]2[C@@H](CCN2S(=O)(=O)c2ccccc2F)[C@H](CO)N3)cc1 | 27.1%
15 | COCC(C)n1c(SCc2nc(N)nc(Nc3ccccc3C)n2)nc2ccccc2c1=O (configuration not stated) | -3.15%
16 | C[C@@H]1CN([C@H](C)CO)C(=O)c2cc(NC(=O)C3CCCCC3)ccc2O[C@@H]1CN(C)Cc1ccc(-c2ccccc2)cc1 | -5.41%
17 | C[C@@H]1CN([C@H](C)CO)C(=O)c2cc(-c3ccccc3)cnc2O[C@@H]1CN(C)Cc1ccccc1 | 2.01%
18 | C[C@H](O)C#Cc1ccc2c(c1)O[C@H](CN(C)C)[C@H](C)CN([C@H](C)CO)S2(=O)=O | -13.8% [at 11 µM]
19 | CCN(Cc1ccncc1)C(=O)c1ccc2c(c1)S(=O)(=O)c1ccccc1C2=O | -7.62%

Row | Compound | activity change, negative = inhibition
20 | COC(=O)C[C@@H]1CC[C@H]2[C@H](COc3ccc(NC(=O)Cc4cccs4)cc3C(=O)N2C)O1 | -4.43% [at 30 µM]
21 | O=C(Nc1nc(-c2ccncc2)cs1)C1COc2ccccc2O1 (configuration not stated) | 3.61%
22 | O=S(=O)(c1cccc(F)c1)N1CC[C@@H]2[C@@H](CO)Nc3ccc(-c4cccc(F)c4)cc3[C@@H]21 | 4.96% [at 30 µM]
23 | CO[C@@H]1CN(C)C(=O)c2cc(NC(=O)Nc3cc(Cl)cc(Cl)c3)ccc2OC[C@H](C)NC[C@@H]1C | 0.389%
24 | COc1cccc(S(=O)(=O)N2CC[C@@H]3[C@H]2c2cc(-c4ccc(C#N)cc4)ccc2N[C@@H]3CO)c1 | 0.219%
25 | C[C@@H]1CN([C@@H](C)CO)C(=O)c2cc(NC(=O)CCCN(C)C)ccc2O[C@H]1CN(C)Cc1ccc(-c2ccccc2)cc1 | 2.11%
26 | Cc1ccc(S(=O)(=O)N2CC3(C)CN(S(=O)(=O)c4ccc(C)cc4)CC(C)(C2)C3=O)cc1 | -0.415%
27 | O=C(OCC(O)C(O)COC(=O)c1ccccc1)c1ccccc1 (configuration not stated) | -5.12%
28 | COc1ccccc1CNc1nc(NCc2cnc(C)cn2)c2sccc2n1 | 6.67%
29 | O=S(=O)(c1ccccc1F)N1CC[C@@H]2[C@H](CO)Nc3ccc(-c4cccc(F)c4)cc3[C@@H]21 | -7.86%
30 | COCC(=O)Nc1ccc2c(c1)C(=O)N(C)[C@H]1CC[C@H](CC(=O)NCc3ccccc3Cl)O[C@@H]1CO2 | -3.04% [at 30 µM]
31 | CC(C)Cc1nnc(NC(=O)CSc2nc(N)cc(=O)[nH]2)s1 | 4.83%
32 | Cc1ccc(CS(=O)Cc2ccc(C(=O)NC3CCCC(C)C3C)o2)cc1 (configuration not stated) | -3.83%
33 | S=C(NCC1CCCO1)Nc1ccc(Cl)cc1Cl (configuration not stated) | -0.519%
34 | CO[C@H]1CN(C)C(=O)c2ccc(NC(=O)Nc3ccc(Cl)c(Cl)c3)cc2OC[C@H](C)NC[C@H]1C | -3.99%
35 | C[C@@H]1CN([C@@H](C)CO)C(=O)c2cc(NC(=O)C3CCCCC3)ccc2O[C@@H]1CN(C)Cc1ccc(-c2ccccc2)cc1 | -14.2%
36 | C[C@@H]1CN([C@@H](C)CO)C(=O)c2cc(NC(=O)CCCN(C)C)ccc2O[C@@H]1CN(C)Cc1ccc(-c2ccccc2)cc1 | -1.8%
37 | COCC(=O)Nc1ccc2c(c1)C(=O)N(C)[C@H]1CC[C@@H](CC(=O)NCc3ccccc3Cl)O[C@H]1CO2 | 8.86%
